Laboratory results published in PubChem BioAssay (EPA / NIEHS).
The source holds several records for some structures; these can differ, active in one and inactive in another. Calls of active or inactive are those of the source. The calls were made as follows: active = hit-call score of the fitted dose curve at least 0.9, where 1 is the maximum; inactive = score below 0.9.

Tests used:
[1] = APR_HepG2_P-H2AX_72hr: Apredica 72-hour HepG2 Assay for H2AX Phosphorylation (AID 2282916); settings: imaging, actives raise or lower the signal;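 also: phospho-histone H2A.x immunostain intensity per cell marking DNA damage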
Outline: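 HepG2; cpd 0.39–200 uM ×10 conc, duplicates; 0.5% DMSO; 72 hr. Fix 3.7% formaldehyde 30 min RT, 0.5% Triton X-100 10 min. Anti-phospho-H2A.x 1:200 + Hoechst 2 ug/mL, 60 min RT; ArrayScan imaging.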

[2] = APR_HepG2_MitoMembPot_72hr: Apredica 72-hour HepG2 Assay for Mitochondrial Membrane Potential (AID 2282917); settings: imaging, actives raise or lower the signal
Outline: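 HepG2 cells exposed 72 h to compounds at 0.39–200 uM (0.5% v/v DMSO, duplicates); MitoTracker Red CMXRos 250 nM loaded 30 min before 3.7% formaldehyde fixation, imaged by HCS fluorescence. Bidirectional fit versus DMSO.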

[3] = APR_HepG2_MitoticArrest_72hr: Apredica 72-hour HepG2 Assay for Mitotic Arrest (AID 2282918); settings: high-content imaging, actives raise or lower the signal
Outline: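 High-content imaging of fixed human HepG2 cells after 72 h compound exposure (0.39–200 uM, duplicates, 0.5% DMSO); mitotic arrest scored from phospho-histone H3 and nuclear Hoechst staining relative to DMSO.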

[4] = APR_HepG2_MicrotubuleCSK_72hr: Apredica 72-hour HepG2 Assay for Microtubule CSK Stabilty (AID 2282919); settings: HepG2 microtubule cytoskeleton, high-content imaging, actives raise or lower the signal
Outline: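 HepG2 human liver cells were dosed for 72 h at ten concentrations from 0.39 to 200 uM in duplicate (0.5% v/v DMSO final). Fixed, permeabilized cells were immunostained for alpha-tubulin (Cy5) with a Hoechst counterstain and imaged at 20x.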

[5] = APR_HepG2_P-H2AX_24hr: Apredica 24-hour HepG2 Assay for H2AX Phosphorylation (AID 2282920); settings: high-content imaging, actives raise or lower the signal
Outline: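 High-content imaging of phospho-histone H2A.x immunofluorescence, nuclei counterstained with Hoechst 33342, in fixed HepG2 cells. Compounds ran 0.39–200 uM in duplicate for 24 h, final DMSO 0.5%. Signal change fitted both directions against DMSO.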

[6] = APR_HepG2_StressKinase_72hr: Apredica 72-hour HepG2 Assay for Stress Kinase (AID 2282921); settings: HepG2 stress kinase (phospho-c-Jun) imaging, actives raise or lower the signal
Outline: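 Dose 0.39–200 uM (10 pts, duplicate), 0.5% DMSO; 72 h; fix 3.7% formaldehyde 30 min RT; Triton permeabilize; anti-phospho-c-Jun/Cy3 + Hoechst 60 min RT; image 20x; fit gain/loss vs DMSO.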

[7] = APR_HepG2_StressKinase_24hr: Apredica 24-hour HepG2 Assay for Stress Kinase (AID 2282922); settings: HepG2 stress kinase (phospho-c-Jun) imaging, actives raise or lower the signal
Outline: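 HepG2 cells exposed 24 hr to compound at 0.39–200 uM (10 concentrations, duplicate), 0.5% v/v DMSO final. Fixed in 3.7% formaldehyde, permeabilized with Triton X-100, immunolabeled for phospho-c-Jun with Hoechst 33342; HCS fluorescence imaging, bidirectional fit versus DMSO.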

[8] = APR_HepG2_p53Act_72hr: Apredica 72-hour HepG2 Assay for p53 Activation (AID 2282923); settings: high-content imaging, actives raise or lower the signal;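 also: average cellular p53 protein immunofluorescence intensity in HepG2 cells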
Outline: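 10-pt conc. 0.39–200 uM, duplicate, 0.5% DMSO; 72 hr exposure; 3.7% formaldehyde fix, 0.5% Triton perm; sheep anti-p53/Cy5 + Hoechst; ArrayScan 20x, 6 images/well; gain/loss fit vs DMSO.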

[9] = APR_HepG2_MitoMass_72hr: Apredica 72-hour HepG2 Assay for Mitochondrial Mass (AID 2282924); settings: high-content imaging, actives raise or lower the signal;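 also: MitoTracker Red CMXRos stain intensity per cell imaged as mitochondrial mass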
Outline: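 HepG2 cells were exposed for 72 hr to compounds at 0.39–200 uM (ten concentrations, duplicate, 0.5% v/v DMSO final). Live cells were stained with 250 nM MitoTracker Red CMXRos for 30 min, then fixed in 3.7% formaldehyde and imaged by HCS fluorescence.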

[10] = APR_HepG2_NuclearSize_72hr: Apredica 72-hour HepG2 Assay for Nuclear Size (AID 2282925); settings: high-content imaging, actives raise or lower the signal
Outline: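 HepG2 cells were exposed to compounds at ten concentrations from 0.39 to 200 uM (duplicate, 0.5% DMSO final) for 72 hr. After fixation in 3.7% formaldehyde, nuclei were stained with Hoechst 33342 (2 ug/mL) and imaged at 20x.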

[11] = ATG_CRE_CIS: Attagene CIS-FACTORIAL HepG2 Assay for human cAMP Responsive Element (CRE) binding protein 3 (AID 2282926); settings: HepG2 CRE cis-reporter, Attagene multiplexed mRNA; actives raise or lower the signal
Outline: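 Multiplexed transcription-unit reporters transfected into HepG2; 24 h dosing; RT-PCR/capillary electrophoresis fluorescence read-out; bidirectional fit vs DMSO.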

[12] = target: CCAAT/enhancer-binding protein beta (Homo sapiens) (UniProt P17676); assay: ATG_C_EBP_CIS: Attagene CIS-FACTORIAL HepG2 Assay for human CCAAT/Enhancer Binding Protein (C/EBP) beta (AID 2282927); settings: HepG2 Attagene cis-factorial transcription factor reporter; actives raise or lower the signal
Chain of CCAAT/enhancer-binding protein beta (Homo sapiens) (P17676 whole entry, looked up, the tested form may be a part): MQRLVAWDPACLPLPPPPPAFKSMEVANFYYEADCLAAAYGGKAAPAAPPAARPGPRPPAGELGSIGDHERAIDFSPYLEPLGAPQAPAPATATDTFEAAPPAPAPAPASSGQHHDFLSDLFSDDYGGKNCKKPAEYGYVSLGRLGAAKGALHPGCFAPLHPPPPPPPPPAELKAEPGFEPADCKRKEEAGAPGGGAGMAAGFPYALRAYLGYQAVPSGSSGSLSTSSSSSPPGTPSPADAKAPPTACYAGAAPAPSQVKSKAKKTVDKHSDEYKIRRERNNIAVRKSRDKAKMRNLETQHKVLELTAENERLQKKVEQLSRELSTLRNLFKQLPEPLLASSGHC
Outline: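 Chemical-treated HepG2 cells (24 h) bearing cis-regulated reporter constructs were processed for total RNA, then reverse transcription, PCR amplification, fluorescent primer extension and fragment analysis; gain- and loss-of-signal were fitted against DMSO.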

[13] = ATG_CMV_CIS: Attagene CIS-FACTORIAL HepG2 Assay for human CMV (Internal Marker) (AID 2282928); settings: HepG2 CMV promoter reporter, transcription factor profiling; actives raise or lower the signal;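 also: endpoint acts as a background internal control marker rather than a target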
Outline: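 Endogenous transcription factor activity read in HepG2 via transfected cis-promoter reporter units. After 24 h dosing, reporter mRNA measured by RT-PCR/capillary electrophoresis; gain or loss of signal fit relative to DMSO.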

[14] = ATG_DR4_LXR_CIS: Attagene CIS-FACTORIAL HepG2 Assay for human Liver X Receptor (LXR), DR4 submotif (AID 2282929); settings: HepG2 Attagene DR4 cis-reporter, mRNA transcription; actives raise or lower the signal
Outline: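 Transiently transfected HepG2 liver cells; cis-regulated reporters; 24 h dosing. RT-PCR plus CE read-out of reporter mRNA. DMSO baseline, bidirectional curve fitting.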

[15] = target: Aryl hydrocarbon receptor (Homo sapiens) (UniProt P35869); assay: ATG_Ahr_CIS: Attagene CIS-FACTORIAL HepG2 Assay for human Aryl Hydrocarbon Receptor (Ahr) (AID 2282930); settings: HepG2 AhR cis-factorial reporter transcription; actives raise or lower the signal
Chain of Aryl hydrocarbon receptor (Homo sapiens) (P35869 whole entry, looked up): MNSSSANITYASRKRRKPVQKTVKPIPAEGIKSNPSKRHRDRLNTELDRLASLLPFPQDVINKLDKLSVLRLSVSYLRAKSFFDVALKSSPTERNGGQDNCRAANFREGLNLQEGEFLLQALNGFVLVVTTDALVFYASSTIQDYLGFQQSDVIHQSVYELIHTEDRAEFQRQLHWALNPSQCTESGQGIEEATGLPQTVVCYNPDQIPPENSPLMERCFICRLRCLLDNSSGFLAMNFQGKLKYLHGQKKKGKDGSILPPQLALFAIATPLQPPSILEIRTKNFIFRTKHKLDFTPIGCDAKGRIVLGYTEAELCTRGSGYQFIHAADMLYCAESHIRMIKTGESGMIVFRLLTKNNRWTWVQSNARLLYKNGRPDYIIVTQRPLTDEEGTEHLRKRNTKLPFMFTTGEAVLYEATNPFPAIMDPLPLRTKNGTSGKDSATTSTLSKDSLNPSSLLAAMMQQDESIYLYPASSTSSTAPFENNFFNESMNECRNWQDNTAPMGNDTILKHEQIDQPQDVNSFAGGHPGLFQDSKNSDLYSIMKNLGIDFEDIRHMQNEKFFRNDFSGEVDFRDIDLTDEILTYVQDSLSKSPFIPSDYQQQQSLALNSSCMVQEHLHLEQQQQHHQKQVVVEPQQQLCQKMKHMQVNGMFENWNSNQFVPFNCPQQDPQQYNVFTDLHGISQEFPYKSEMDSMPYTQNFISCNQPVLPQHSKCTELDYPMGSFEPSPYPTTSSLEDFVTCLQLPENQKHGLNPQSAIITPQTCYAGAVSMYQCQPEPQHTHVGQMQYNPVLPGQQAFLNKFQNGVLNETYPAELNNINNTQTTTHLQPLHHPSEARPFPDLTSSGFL
Outline: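 Following 24 h of chemical dosing, transfected HepG2 liver cells with cis-driven reporter units were lysed for RNA; reporter mRNA was quantified via RT-PCR and capillary electrophoresis, and responses fitted bidirectionally from DMSO.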

[16] = ATG_AP_2_CIS: Attagene CIS-FACTORIAL HepG2 Assay for human Activator Protein 2 (AP-2) (AID 2282932); settings: HepG2 AP-2 cis-reporter, Attagene transcription factor profiling; actives raise or lower the signal
Outline: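 Bidirectional curve fitting against DMSO was applied to reporter mRNA signals from HepG2 cells 24 h after dosing. Cis-promoter reporter units, transiently transfected, were read by RT-PCR plus capillary electrophoresis.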

[17] = ATG_BRE_CIS: Attagene CIS-FACTORIAL HepG2 Assay for human Bone Morphogenetic Protein (BMP) Response Element (BRE) (AID 2282933); settings: HepG2 BMP response element reporter, Attagene transcription factor profiling; actives raise or lower the signal
Outline: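 After a 24 h chemical treatment, transiently transfected HepG2 cells were lysed for RNA; reporter transcripts were quantified by fluorescent RT-PCR and capillary electrophoresis, normalised to DMSO.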

[18] = target: Retinoic acid receptor alpha (Homo sapiens) (UniProt P10276); assay: ATG_DR5_RAR_CIS: Attagene CIS-FACTORIAL HepG2 Assay for human Retinoic Acid Receptor Alpha (RARE), DR5 submotif (AID 2282934); settings: HepG2 Attagene cis-factorial RARE DR5 reporter, mRNA; actives raise or lower the signal
Chain of Retinoic acid receptor alpha (Homo sapiens) (P10276 whole entry, looked up): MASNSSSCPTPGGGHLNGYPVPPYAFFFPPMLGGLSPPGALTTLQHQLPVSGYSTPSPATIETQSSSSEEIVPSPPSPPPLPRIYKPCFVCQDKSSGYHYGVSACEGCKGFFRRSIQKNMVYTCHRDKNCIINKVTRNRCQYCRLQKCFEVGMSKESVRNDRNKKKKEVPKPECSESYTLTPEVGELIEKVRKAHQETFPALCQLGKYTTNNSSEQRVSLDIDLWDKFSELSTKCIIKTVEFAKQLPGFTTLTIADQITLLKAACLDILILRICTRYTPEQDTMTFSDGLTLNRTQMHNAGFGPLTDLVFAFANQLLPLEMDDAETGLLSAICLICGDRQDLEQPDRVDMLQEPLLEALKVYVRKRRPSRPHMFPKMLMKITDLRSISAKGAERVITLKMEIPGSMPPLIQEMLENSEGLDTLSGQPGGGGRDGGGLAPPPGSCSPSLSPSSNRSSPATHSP
Outline: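 Transfected HepG2 reporter cells are exposed to chemicals for 24 h. Then RNA is extracted and the DR5 element reporter transcript is measured by RT-PCR and capillary electrophoresis, with bidirectional curve fitting relative to DMSO.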

[19] = target: Transcription factor E2F1 (Homo sapiens) (UniProt Q01094); assay: ATG_E2F_CIS: Attagene CIS-FACTORIAL HepG2 Assay for human E2F Transcription Factor 1 (AID 2282935); settings: HepG2 Attagene cis-reporter, E2F reporter RNA transcripts; actives raise or lower the signal
Chain of Transcription factor E2F1 (Homo sapiens) (Q01094 whole entry, looked up): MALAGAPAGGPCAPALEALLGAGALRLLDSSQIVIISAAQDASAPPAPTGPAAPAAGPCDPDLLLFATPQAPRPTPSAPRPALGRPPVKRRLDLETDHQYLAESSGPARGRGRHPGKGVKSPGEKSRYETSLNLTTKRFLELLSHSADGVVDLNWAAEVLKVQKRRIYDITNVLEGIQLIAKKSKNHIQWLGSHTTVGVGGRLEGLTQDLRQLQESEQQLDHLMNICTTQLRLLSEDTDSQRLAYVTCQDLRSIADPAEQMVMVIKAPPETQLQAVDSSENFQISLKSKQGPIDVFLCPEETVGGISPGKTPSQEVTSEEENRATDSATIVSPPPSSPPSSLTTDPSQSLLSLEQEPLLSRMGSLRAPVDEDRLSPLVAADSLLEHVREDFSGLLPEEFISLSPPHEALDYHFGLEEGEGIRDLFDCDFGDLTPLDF
Outline: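 Multiplexed cis-reporter assay: HepG2, transient transfection, 24 h dosing, mRNA quantitation by labeled RT-PCR and CE.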

[20] = ATG_AP_1_CIS: Attagene CIS-FACTORIAL HepG2 Assay for human Activator Protein 1 (AP-1) (AID 2282931); settings: HepG2 Attagene cis-factorial AP-1 reporter mRNA; actives raise or lower the signal
Outline: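 We transfected HepG2 cells transiently with a set of cis-regulated reporter transcription units, dosed them for 24 h, and quantified reporter mRNA via RT-PCR and capillary electrophoresis, scoring gain or loss of signal relative to DMSO.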

Measured: AC50

Nc1ccc(-c2ccc(N)cc2)cc1
active: [1] 104 µM | [5] 91.2 µM | [8] 106 µM
not listed: [20]
inactive: all other assays above

C=CC(=O)NCNC(=O)C=C
not listed: [20]
inactive: all other assays above

Clc1ccc(C(Cl)(Cl)Cl)cc1
not listed: [20]
inactive: all other assays above

Sc1ccccc1
inactive: [11] | [12] | [13] | [14] | [15] | [20] | [16] | [17] | [19]

Cc1cccc([N+](=O)[O-])c1
not listed: [20]
inactive: all other assays above

CN(C)c1nc(=O)n(C2CCCCC2)c(=O)n1C
not listed: [8] | [18] | [20]
inactive: all other assays above

OCC(O)CO
active: [15] 33.3 µM
inactive: [11] | [12] | [13] | [14] | [15] | [20] | [16] | [17] | [18] | [19]

c1ccc(-c2ccccc2)cc1
not listed: [20]
inactive: all other assays above

Cc1cccc(C)c1N
not listed: [20]
inactive: all other assays above
